The record followed here is paper PMC8384837, “Expanding the binding specificity for RNA recognition by a PUF domain”.

For the first assay, the target named is PUM1 PUF domain R3-AFG (Homo sapiens, UniProt Q14671 828-1176, C935A;R936F;Q939G). Kind of assay: yeast three-hybrid, YBZ-1, SC-Leu-His + 0.5 mM 3-AT, 4 days. Conditions: tags: N-Gal4 AD-HA kept; label: inside an RPR1-promoter hybrid RNA with tandem MS2 sites; ssRNA. A digest of the protocol:
(§1)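 Pumilio-1 PUF domain libraries, randomized at the three base-contacting residues of each repeat, were co-expressed with matching RNA elements from a centromeric plasmid in strain YBZ-1, which carries a LexA–MS2 coat fusion and a HIS3 reporter. Transformants grew for four days on SC-Leu (input) or on SC-Leu-His + 0.5 mM 3-AT (selection), and the repeat regions were PCR-amplified and Illumina-sequenced. The interaction score is the log change in variant frequency from input to selection. That logarithm is base 2, with a pseudocount of 1 where a variant was absent.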
With “GGCUAGAACUAGUGGAUCCCCCGGCGCCCGGCGGCUCGAGCCCGGGUAAGUGUAAUUAGUCUGCAUGCCGCCGGGCGCCAUGCCUGCAGGUCGACUCUAGAAAACAUG”, the binding signal was 1.51 log2 enrichment (interaction score). Turning to “GGCUAGAACUAGUGGAUCCCCCGGCGCCCGGCGGCUCGAGCCCGGGUAAGUGUAAAUAGUCUGCAUGCCGCCGGGCGCCAUGCCUGCAGGUCGACUCUAGAAAACAUG”, the binding signal was 3.62 log2 enrichment (interaction score). Same read-out and setting: the figure for “GGCUAGAACUAGUGGAUCCCCCGGCGCCCGGCGGCUCGAGCCCGGGUAAGUGUAAGUAGUCUGCAUGCCGCCGGGCGCCAUGCCUGCAGGUCGACUCUAGAAAACAUG” is 0.76 log2 enrichment (interaction score).

In the next assay the target is PUM1 PUF domain R4-ARA (Homo sapiens, UniProt Q14671 828-1176, N971A;H972R;Q975A). The assay is described as above. Conditions: tags: N-Gal4 AD-HA kept; label: inside an RPR1-promoter hybrid RNA with tandem MS2 sites; ssRNA. A digest of the protocol: as §1
As to “GGCUAGAACUAGUGGAUCCCCCGGCGCCCGGCGGCUCGAGCCCGGGUAAGUGUAAAUAGUCUGCAUGCCGCCGGGCGCCAUGCCUGCAGGUCGACUCUAGAAAACAUG”, the binding signal was 3.7 log2 enrichment (interaction score). In the case of “GGCUAGAACUAGUGGAUCCCCCGGCGCCCGGCGGCUCGAGCCCGGGUAAGUGUAUAUAGUCUGCAUGCCGCCGGGCGCCAUGCCUGCAGGUCGACUCUAGAAAACAUG”, the binding signal is 1.69 log2 enrichment (interaction score). On the same count and under the same terms, the figure for “GGCUAGAACUAGUGGAUCCCCCGGCGCCCGGCGGCUCGAGCCCGGGUAAGUGUACAUAGUCUGCAUGCCGCCGGGCGCCAUGCCUGCAGGUCGACUCUAGAAAACAUG” is 2.79 log2 enrichment (interaction score).
